Results on 96 compounds are retold here after PubChem BioAssay AID1619 (SRMLSC, 2009).

Hit rate of the full screen: of about 220,000 compounds, about 830 (0.38%) were called active.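 The calls were made as follows: active = compound inhibiting the enzyme by more than half at any dose during confirmatory dose-response retesting; inconclusive = strong single-dose inhibitors picked by rank but not retested; inactive = the rest.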 Only a sample is shown. Entries with a potency or affinity are not part of this list.

The target of the experiment is Leucine aminopeptidase (Plasmodium falciparum (isolate 3D7)) (UniProt Q8IL11). Put plainly: P. falciparum M17LAP inhibitors, primary screen, biochemical, fluorogenic H-Leu-NHMec substrate, 1536-well (AID 1619).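 Also: plate controls were full reaction with DMSO carrier for no effect and no enzyme background for full effect.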 Particulars: recombinant M17LAP, H-Leu-NHMec fluorogenic kinetic assay; at 30 µM; hits give high values.
Leucine aminopeptidase (Plasmodium falciparum (isolate 3D7)), sequence (Q8IL11 whole entry, looked up): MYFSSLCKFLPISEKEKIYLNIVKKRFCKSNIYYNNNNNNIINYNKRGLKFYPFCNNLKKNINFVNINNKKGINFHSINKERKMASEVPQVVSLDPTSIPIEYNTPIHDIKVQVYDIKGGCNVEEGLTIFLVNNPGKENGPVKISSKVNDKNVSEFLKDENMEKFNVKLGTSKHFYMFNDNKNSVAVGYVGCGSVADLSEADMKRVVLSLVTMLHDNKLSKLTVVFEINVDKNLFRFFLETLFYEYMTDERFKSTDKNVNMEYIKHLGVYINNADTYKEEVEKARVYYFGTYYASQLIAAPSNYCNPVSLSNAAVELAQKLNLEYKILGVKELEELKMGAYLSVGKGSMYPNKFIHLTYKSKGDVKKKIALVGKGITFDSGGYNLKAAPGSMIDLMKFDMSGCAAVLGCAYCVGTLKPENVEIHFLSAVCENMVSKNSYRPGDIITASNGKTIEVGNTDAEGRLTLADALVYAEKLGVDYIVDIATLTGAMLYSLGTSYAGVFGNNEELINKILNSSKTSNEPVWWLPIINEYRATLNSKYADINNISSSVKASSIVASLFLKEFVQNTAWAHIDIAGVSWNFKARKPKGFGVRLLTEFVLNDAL
Regarding `CCOC(=O)c1[nH]c2ccc(Br)cc2c1NC(=O)CCN1CCCC(C)C1` (stereo unspecified), the inhibition was 19.3% (inactive).

For `CCC(C)(C)NC(=O)CN(C(=O)c1snc(C(N)=O)c1N)c1ccc(OC)c(OC)c1`, the inhibition was -0.26% (inactive).

For the compound `CCc1ccccc1NC(=O)CSc1n[nH]c(C)c1[N+](=O)[O-]`, the inhibition is -11.3% (inactive).

In the case of `Cn1cnnc1SCC(=O)Nc1ccc(Br)cc1F`, the inhibition was 4.31% (inactive).

`O=C(CSCC(=O)Nc1cccc2ccccc12)Nc1cccc2ccccc12`: the inhibition is -9.94% (inactive).

For `O=C(CSc1ccccn1)Nc1cccc2ccccc12`, the inhibition is 6.7% (inactive).

As for `COC(=O)c1ccc(Cl)c(NC(C)=O)c1`, the inhibition is 4.44% (inactive).

For the compound `COC(=O)c1ccc(Cl)c(NC(=O)CN2CCN(C)CC2)c1`, the inhibition was -7.62% (inactive).

Regarding `CC(C)n1cnnc1SCC(=O)Nc1ccc(Br)cc1F`, the inhibition was -3.86% (inactive).

Take `CCCn1c(SCC(=O)Nc2ccccc2CC)nnc1C(C)C`: the inhibition was -2.04% (inactive).

In the case of `C/C(=C\C(=O)c1ccccc1)Nc1ccc2c(c1)OCO2`, the inhibition was -1.02% (inactive).

For `CCOC(=O)c1cnc(SC)nc1Oc1cccc(NS(=O)(=O)c2ccccc2)c1`, the inhibition was 12.5% (inactive).

For `COc1ccc(-c2nc(C)c(C(C)=O)n2O)cc1[N+](=O)[O-]`, the inhibition was 39.5% (inactive).

Regarding `O=C(COn1nnc2ccc(C(F)(F)F)cc21)Nc1c(Cl)cccc1Cl`, the inhibition is -14.4% (inactive).

Regarding `FC(F)(F)c1ccnc(NCc2ccco2)n1`, the inhibition is 5.81% (inactive).

On to `O=C(CN1C(=O)S/C(=C\C=C\c2ccccc2)C1=O)Nc1ccc(O)cc1`, for which the inhibition was 9.74% (inactive).

For the compound `O=C(CN1C(=O)S/C(=C\C=C\c2ccccc2)C1=O)Nc1ccc(C(=O)O)cc1`, the inhibition was 15.3% (inactive).

Turning to `Cc1ccc(C)c2nc(SCC(=O)N3CCCc4ccccc43)c(C#N)cc12`, the inhibition was -4.2% (inactive).

For `CC(=O)NCC(=O)N1CCCC(C(=O)c2ccc(-c3ccccc3)c(F)c2)C1` (stereo unspecified), the inhibition is -3.83% (inactive).

As to `Cc1cc(Nc2ccc([N+](=O)[O-])cc2)nc2ccccc12`, the inhibition is 13.7% (inactive).

As for `CC(C)OC(=O)C1CC=CCC1C(=O)Nc1ccc(Cl)cc1` (stereo unspecified), the inhibition was 2.15% (inactive).

Take `CCOc1ccc(NC(=O)C2CC(=O)OC2c2ccccc2)cc1` (stereo unspecified): the inhibition was -1.92% (inactive).

Regarding `CC1=C(C)CC(C(=O)Nc2ccc(C(N)=O)cc2)C(C(=O)O)C1` (stereo unspecified), the inhibition was 20.2% (inactive).

Consider `CC(C)(C)c1ccc(Oc2ccc(NC(=O)C3CC=CCC3C(=O)O)cc2)cc1` (stereo unspecified), for which the inhibition was 3.52% (inactive).

For the compound `CCOc1ccc(NC(=O)C2C3CC/C=C\CCC32)cc1` (stereo unspecified), the inhibition was 4.68% (inactive).

`CCOc1ccc(NS(=O)(=O)c2ccc(NC(=O)[C@@H]3CCCC[C@@H]3C(=O)O)cc2)cc1`: the inhibition is 42.4% (inactive).

Take `CC(=O)c1ccn(S(=O)(=O)c2ccc(Cl)cc2)c1`: the inhibition is 9.38% (inactive).

As for `CC(=O)Nc1ccc(NC(=O)C2CCCN(c3nnc(-n4cccc4)s3)C2)cc1` (stereo unspecified), the inhibition was 4.4% (inactive).

Take `CCNC(=O)NCc1c(C)c(C)n(Cc2ccccc2)c1-n1cccc1`: the inhibition was 4.1% (inactive).

As for `CCOc1ccc2[nH]cc(C(=O)NCCCN3CCOCC3)c(=O)c2c1`, the inhibition is 4.64% (inactive).

In the case of `CCCCN1CNC(=S)N(CCc2ccc(OCC)c(OCC)c2)C1`, the inhibition is 4.53% (inactive).

For `Cn1c(SCC(=O)c2ccc3c(c2)OCO3)nnc1C1COc2ccccc2O1` (stereo unspecified), the inhibition is 10.4% (inactive).

`C=CCn1c(SCC(=O)NCc2ccc3c(c2)OCO3)nnc1C1CCCCC1`: the inhibition was 20.8% (inactive).

Take `Cc1nnc(SCC(=O)NCc2ccc3c(c2)OCO3)n1C`: the inhibition is -1.94% (inactive).

Consider `C=CCn1c(SCC(=O)Nc2cc(C)on2)nnc1C1COc2ccccc2O1` (stereo unspecified), for which the inhibition was 9.81% (inactive).

For `O=c1[nH][nH]cc1C=Nc1ccccc1Cl`, the inhibition is 2.22% (inactive).

Consider `Clc1ccc(OCc2nc(-c3ccncc3)no2)cc1`, for which the inhibition was 0.59% (inactive).

On to `COc1ccc(-c2[nH]n(-c3ccc([N+](=O)[O-])cc3)c(=O)c2C=NCc2ccncc2)cc1`, for which the inhibition is -8.57% (inactive).

Regarding `CC(C)COC(=O)Nc1ccc(C(=O)O)cc1`, the inhibition was 13.3% (inactive).

For `Cc1cc(C(F)F)n2nc(C(=O)Nc3ccccc3F)nc2n1`, the inhibition is 1.81% (inactive).

As for `O=C(O)CCCN1C(=O)/C(=C/c2cn(-c3ccccc3)nc2-c2cccs2)SC1=S`, the inhibition was 7.34% (inactive).

In the case of `O=C(O)CCCCCN1C(=O)/C(=C\c2cn(-c3ccccc3)nc2-c2cccs2)SC1=S`, the inhibition was -1.95% (inactive).

In the case of `Cn1c(=O)c(-c2cc(Br)ccc2N)nc2ccccc21`, the inhibition is 9.54% (inactive).

For `COC(=O)c1c(NC(=O)c2ccoc2C)sc2c1CCC2`, the inhibition is -15.6% (inactive).

As for `NC(=O)c1c(NC(=O)C2CCCO2)sc2c1CCCC2` (stereo unspecified), the inhibition is 25.2% (inactive).

In the case of `CCOC(=O)c1c(NC(=O)c2ccoc2C)sc2c1CCC2`, the inhibition is 16.6% (inactive).

With `NC(=O)c1c(NC(=O)C2CCCO2)sc2c1CCC2` (stereo unspecified), the inhibition is 40% (inactive).

As to `O=c1cc(-c2ccc([N+](=O)[O-])cc2)c2cc3c(cc2[nH]1)OCCO3`, the inhibition was 0.51% (inactive).

For `CCc1cccc(C)c1NC(=S)N(CCN(C)C)C(C)c1cccnc1` (stereo unspecified), the inhibition was 3.46% (inactive).

Take `CSc1nnc(-c2sc3cc(C(F)(F)F)cnc3c2-c2cccnc2)n1C`: the inhibition is 2.54% (inactive).

As for `COc1cc(OC)c2ccc(=O)oc2c1C(CC(=O)N1CCOCC1)c1ccc2c(c1)OCO2` (stereo unspecified), the inhibition is 11.3% (inactive).

On to `CCCc1cc(=O)[nH]c(SCCOc2ccc(Cl)cc2)n1`, for which the inhibition was 3.09% (inactive).

On to `CCN=C(NCC)SC1CC(=O)N(c2ccccc2)C1=O` (stereo unspecified), for which the inhibition is 0.73% (inactive).

Take `COc1ccc(S(=O)(=O)Nc2ccc(C(F)(F)F)cc2)cc1OC`: the inhibition is 8.66% (inactive).

As for `Cn1cnc(S(=O)(=O)Nc2ccc(C(F)(F)F)cc2)c1`, the inhibition was 8.69% (inactive).

With `Cc1cc(NC(=O)CN2CCCCC2C)no1` (stereo unspecified), the inhibition is 15.1% (inactive).

As for `COc1ccccc1/C=C\C=N\NC(=O)CCn1nnc2ccccc21`, the inhibition was 4.22% (inactive).

Regarding `COc1ccccc1/C=C/C=N/NC(=O)CC1C(=O)NN=C1C` (stereo unspecified), the inhibition was 13.6% (inactive).

For the compound `CC1=NNC(=O)C1CC(=O)N/N=C/C=C/c1ccccc1` (stereo unspecified), the inhibition is 19.3% (inactive).

For `CC1C(=O)NN=C1C(=O)N/N=C\C(Br)=C\c1ccccc1` (stereo unspecified), the inhibition was 45.9% (inactive).

Take `CC1=NNC(=O)C1CC(=O)N/N=C/C(Br)=C/c1ccccc1` (stereo unspecified): the inhibition is 15.5% (inactive).

On to `CC(/C=N/NC(=O)CSc1nc(C)cc(C)n1)=C\c1ccccc1`, for which the inhibition was 11.7% (inactive).

On to `CC(=C/c1ccccc1)/C=N/NC(=O)CSc1nc(C)cc(C)n1`, for which the inhibition is 22.8% (inactive).

As to `Cc1ccc(NC(=O)CCC(=O)N/N=C/C=C/c2ccccc2)cc1`, the inhibition was 16.5% (inactive).

As to `Cc1ccc(C(=O)Nc2cc(=O)n(C)c(=O)n2C)cc1C`, the inhibition is 1.37% (inactive).

As to `CCNC(=O)C/C(C)=N/NC(=O)C1CCCCC1`, the inhibition was 12.5% (inactive).

As for `CCn1ccnc1CN(C)Cc1nc(-c2ccc(C(=O)OC)cc2)no1`, the inhibition is 2.83% (inactive).

With `O=C(CNS(=O)(=O)c1ccc(C(=O)N2CCOCC2)cc1)N1CCOCC1`, the inhibition was -0.01% (inactive).

With `COc1ccccc1NC(=S)N1CCC(c2nc3ccccc3o2)CC1`, the inhibition was 2.4% (inactive).

Consider `CCOC(=O)CCn1c(=S)n(CCC(=O)OCC)c2ccccc21`, for which the inhibition is 9.93% (inactive).

Take `COc1ccc(N2CCN(CC(O)COc3ccc([N+](=O)[O-])cc3)CC2)cc1` (stereo unspecified): the inhibition was 4.37% (inactive).

As to `NC(=O)c1cccc(CC(=O)c2ccccc2)c1`, the inhibition is -5.22% (inactive).

Turning to `O=C(Cc1ccccc1)c1c[nH]c(C(=O)O)c1`, the inhibition is -7.97% (inactive).

On to `O=c1[nH]nc(N/N=C/c2ccccc2OC(F)F)c(=O)[nH]1`, for which the inhibition was 3.73% (inactive).

Consider `Cc1csc(NC(=O)CSCC(=O)O)c1-c1nc2ccccc2s1`, for which the inhibition was 1.7% (inactive).

As for `Cc1cccc(C)c1NC(=O)CCCSc1nc2ccccc2s1`, the inhibition is 2.06% (inactive).

With `O=C(O)CCC(=O)Nc1nc2ccccc2s1`, the inhibition was 16.1% (inactive).

For `CC(=O)Nc1scc(C)c1-c1nc2ccccc2s1`, the inhibition was -9.4% (inactive).

`O=C(NNC(=S)Nc1ccc(Br)cc1Cl)c1ccncc1`: the inhibition was 21.5% (inactive).

As to `CCOC(=O)c1ccc(NC(=O)C2CCCN(S(=O)(=O)c3cnc[nH]3)C2)cc1` (stereo unspecified), the inhibition was -0.78% (inactive).

`COc1ccc(CN2CCN(C(C)C)C(CCO)C2)cc1Cn1cncn1` (stereo unspecified): the inhibition was 1.4% (inactive).

As to `COc1ccc(N2CCN(CCCNC(=O)C3CCC(CNc4nc(=S)[nH]c5ccccc45)CC3)CC2)cc1` (stereo unspecified), the inhibition was 10.8% (inactive).

Consider `COc1ccccc1N(CC(=O)NCCC1=CCCCC1)S(=O)(=O)c1ccccc1`, for which the inhibition is -1.31% (inactive).

As to `CC1CN(C2CCN(C(=O)c3ccccc3)CC2)CC(C)O1` (stereo unspecified), the inhibition was 6.07% (inactive).

For `O=C(c1ccccc1F)N(Cc1ccc2c(c1)OCO2)Cc1cc2cc3c(cc2n2nnnc12)OCO3`, the inhibition was 3.97% (inactive).

Take `CCOC(=O)c1sc(=S)n(-c2ccccc2)c1N`: the inhibition is 6.93% (inactive).

As to `CCN(CC)C(=O)CSc1nc2c(sc(=S)n2-c2ccccc2)c(=O)[nH]1`, the inhibition is 12% (inactive).

For `CCCN(CCC)C(=O)CSc1nc2c(sc(=S)n2-c2ccc(OCC)cc2)c(=O)[nH]1`, the inhibition is 30.1% (inactive).

As to `CCOC(=O)CSc1nc2c(sc(=S)n2-c2ccc(OCC)cc2)c(=O)[nH]1`, the inhibition was 14.5% (inactive).

In the case of `CCOC(=O)CSc1nc2c(sc(=S)n2Cc2ccco2)c(=O)n1-c1ccccc1`, the inhibition is 6.2% (inactive).

As to `CCOc1ccc(-n2c(=S)sc3c(=O)[nH]c(SCC(=O)C(C)(C)C)nc32)cc1`, the inhibition was 37% (inactive).

With `CCN(CC)C(=O)CSc1nc2c(sc(=S)n2Cc2ccco2)c(=O)n1-c1ccccc1`, the inhibition is 8.29% (inactive).

With `O=S(=O)(c1cc(Cl)cc(Cl)c1)N1CCCC1c1nc2ccccc2s1` (stereo unspecified), the inhibition is -5.02% (inactive).

On to `O=C(COc1ncnc2sccc12)Nc1ccc2c(c1)OCCO2`, for which the inhibition was 34.8% (inactive).

In the case of `COc1ccccc1CNC(=O)COc1ccccc1OC`, the inhibition is 3.35% (inactive).

Regarding `Cc1cccc(NC(=O)Nc2ccc3c(c2)N(C)C(=O)CS3)n1`, the inhibition was 3.25% (inactive).
